Screen size: about 5,500 compounds; about 2,000 (36%) were called active. Not shown: some 18% with an inconclusive outcome. Rule as the data show it: active = normalized growth mostly below about 0.91 (no sharp cut-off); inconclusive = no clear call, values can overlap the other calls; inactive = mostly above about 0.92. The list shows a part of the results.
Assay: chemical genetic growth profiling, strain panel (AID 1159580);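 also: tested at 20 µM; growth read once vehicle control cultures reached saturation at 30 °C; 1 = growth at the plate median or of vehicle wells; lower values mean less growth of the strain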
Conditions: growth OD

Measured: normalized growth

COc1cc2c(cc1OC)[C@@H]1C(=O)c3ccc4c(c3O[C@@H]1CO2)C=CC(C)(C)O4
inactive: S. cerevisiae deletion strains, locus YKL009W, strain mrt4, active compounds read low 0.999 | S. cerevisiae deletion strains, locus YKL068W, active compounds read low 0.982 | S. cerevisiae deletion strains, locus YKL085W, strain MDH1 (second series), active compounds read low 0.967 | S. cerevisiae deletion strains, locus YKL085W, strain MDH1, active compounds read low 0.967 | S. cerevisiae deletion strains, locus YKL160W, strain elf1, active compounds read low 0.973 | S. cerevisiae deletion strains, locus YKL190W, strain CNB1, active compounds read low 0.986 | S. cerevisiae deletion strains, locus YKR001C, strain vps1, active compounds read low 0.934 | S. cerevisiae deletion strains, locus YKR026C, strain gcn3, active compounds read low 1.01 | S. cerevisiae deletion strains, locus YKR091W, strain srl3, active compounds read low 1 | S. cerevisiae deletion strains, locus YLL001W, strain dnm1, active compounds read low 0.992 | S. cerevisiae deletion strains, locus YLL026W, active compounds read low 1.01 | S. cerevisiae deletion strains, locus YLL041C, strain sdh2, active compounds read low 1.01 | S. cerevisiae deletion strains, locus YLR027C, strain aat2, active compounds read low 0.982 | S. cerevisiae deletion strains, locus YLR039C, strain RIC1, active compounds read low 0.891 | S. cerevisiae deletion strains, locus YLR058C, strain SHM2, active compounds read low 0.983 | S. cerevisiae deletion strains, locus YLR102C, strain apc9, active compounds read low 0.982 | S. cerevisiae deletion strains, locus YLR113W, strain HOG1, active compounds read low 0.898 | S. cerevisiae deletion strains, locus YLR221C, strain rsa3, active compounds read low 0.983 | S. cerevisiae deletion strains, locus YLR258W, strain gsy2, active compounds read low 0.994 | S. cerevisiae deletion strains, locus YLR262C, strain YPT6 (second series), active compounds read low 0.868 | S. cerevisiae deletion strains, locus YLR262C, strain YPT6, active compounds read low 0.916 | S. cerevisiae deletion strains, locus YLR268W, strain sec22, active compounds read low 0.97 | S. cerevisiae deletion strains, locus YLR320W, strain mms22, active compounds read low 0.89 | S. cerevisiae deletion strains, locus YLR330W, strain CHS5, active compounds read low 0.986 | S. cerevisiae deletion strains, locus YLR342W, strain FKS1 (second series), active compounds read low 0.943 | S. cerevisiae deletion strains, locus YLR342W, strain FKS1, active compounds read low 0.946 | S. cerevisiae deletion strains, locus YLR357W, strain rsc2, active compounds read low 0.992 | S. cerevisiae deletion strains, locus YLR370C, strain arc18, active compounds read low 1.01 | S. cerevisiae deletion strains, locus YLR371W, strain rom2, active compounds read low 0.961 | S. cerevisiae deletion strains, locus YLR384C, strain iki3, active compounds read low 1.03 | S. cerevisiae deletion strains, locus YLR418C, strain cdc73, active compounds read low 0.962 | S. cerevisiae deletion strains, locus YML016C, strain PPZ1, active compounds read low 0.981 | S. cerevisiae deletion strains, locus YML032C, strain rad52, active compounds read low 0.964 | S. cerevisiae deletion strains, locus YML120C, strain ndi1, active compounds read low 0.979 | S. cerevisiae deletion strains, locus YML124C, strain tub3, active compounds read low 0.982 | S. cerevisiae deletion strains, locus YMR058W, strain fet3, active compounds read low 0.978 | S. cerevisiae deletion strains, locus YMR078C, strain ctf18, active compounds read low 0.952 | S. cerevisiae deletion strains, locus YMR125W, strain sto1, active compounds read low 1.02 | S. cerevisiae deletion strains, locus YMR129W, active compounds read low 0.995 | S. cerevisiae deletion strains, locus YMR205C, strain PFK2, active compounds read low 0.92 | S. cerevisiae deletion strains, locus YMR223W, strain ubp8, active compounds read low 0.954 | S. cerevisiae deletion strains, locus YMR231W, strain pep5, active compounds read low 1.02 | S. cerevisiae deletion strains, locus YMR263W, strain SAP30, active compounds read low 1 | S. cerevisiae deletion strains, locus YMR307W, strain GAS1, active compounds read low 0.86 | S. cerevisiae deletion strains, locus YNL067W, strain RPL9B, active compounds read low 1.01 | S. cerevisiae deletion strains, locus YNL071W, strain lat1, active compounds read low 0.942 | S. cerevisiae deletion strains, locus YNL128W, strain TEP1, active compounds read low 0.995 | S. cerevisiae deletion strains, locus YNL153C, strain GIM3, active compounds read low 1.02 | S. cerevisiae deletion strains, locus YNL183C, strain NPR1, active compounds read low 0.896 | S. cerevisiae deletion strains, locus YNL209W, strain ssb2, active compounds read low 1.03 | S. cerevisiae deletion strains, locus YNL233W, strain BNI4, active compounds read low 1 | S. cerevisiae deletion strains, locus YNL248C, strain rpa49, active compounds read low 1.02 | S. cerevisiae deletion strains, locus YNL250W, strain rad50, active compounds read low 0.972 | S. cerevisiae deletion strains, locus YNL271C, strain bni1, active compounds read low 0.963 | S. cerevisiae deletion strains, locus YNL298W, strain CLA4, active compounds read low 0.984 | S. cerevisiae deletion strains, locus YNL307C, strain MCK1, active compounds read low 0.929 | S. cerevisiae deletion strains, locus YNL322C, strain KRE1 (second series), active compounds read low 1.02 | S. cerevisiae deletion strains, locus YNL322C, strain KRE1, active compounds read low 0.987 | S. cerevisiae deletion strains, locus YNR049C, strain mso1, active compounds read low 1.01 | S. cerevisiae deletion strains, locus YNR052C, strain pop2, active compounds read low 0.951 | S. cerevisiae deletion strains, locus YOL006C, strain TOP1, active compounds read low 0.908 | S. cerevisiae deletion strains, locus YOL012C, strain htz1 1.09 | S. cerevisiae deletion strains, locus YOL147C, strain pex11, active compounds read low 0.969 | S. cerevisiae deletion strains, locus YOR001W, strain rrp6, active compounds read low 0.997 | S. cerevisiae deletion strains, locus YOR061W, strain CKA2, active compounds read low 0.987 | S. cerevisiae deletion strains, locus YOR069W, strain VPS5, active compounds read low 0.985 | S. cerevisiae deletion strains, locus YOR070C, strain gyp1, active compounds read low 1.01 | S. cerevisiae deletion strains, locus YOR080W, strain dia2, active compounds read low 1.02 | S. cerevisiae deletion strains, locus YOR083W, strain WHI5, active compounds read low 0.943 | S. cerevisiae deletion strains, locus YOR106W, strain vam3, active compounds read low 0.98 | S. cerevisiae deletion strains, locus YOR136W, strain idh2, active compounds read low 0.983 | S. cerevisiae deletion strains, locus YOR144C, strain elg1, active compounds read low 0.979 | S. cerevisiae deletion strains, locus YOR184W, strain ser1, active compounds read low 0.899 | S. cerevisiae deletion strains, locus YOR231W, strain MKK1, active compounds read low 0.953 | S. cerevisiae deletion strains, locus YOR265W, strain rbl2, active compounds read low 1.01 | S. cerevisiae deletion strains, locus YOR270C, strain vph1, active compounds read low 0.922 | S. cerevisiae deletion strains, locus YOR290C, strain snf2, active compounds read low 1.01 | S. cerevisiae deletion strains, locus YOR316C, strain cot1, active compounds read low 0.966 | S. cerevisiae deletion strains, locus YPL051W, strain arl3, active compounds read low 0.973 | S. cerevisiae deletion strains, locus YPL055C, strain LGE1, active compounds read low 0.995 | S. cerevisiae deletion strains, locus YPL078C, strain atp4, active compounds read low 1.01 | S. cerevisiae deletion strains, locus YPL106C, strain sse1, active compounds read low 1.06 | S. cerevisiae deletion strains, locus YPL240C, strain hsp82, active compounds read low 1.04 | S. cerevisiae deletion strains, locus YPL241C, strain CIN2, active compounds read low 0.986 | S. cerevisiae deletion strains, locus YPL256C, strain CLN2, active compounds read low 0.928 | S. cerevisiae deletion strains, locus YPR119W, strain clb2, active compounds read low 0.983 | S. cerevisiae deletion strains, locus YPR141C, strain kar3, active compounds read low 0.95 | S. cerevisiae deletion strains, locus YPR163C, strain tif3, active compounds read low 0.975 | S. cerevisiae deletion strains, locus YPR167C, strain met16, active compounds read low 0.967 | S. cerevisiae deletion strains, strain wtn01, active compounds read low 0.971 | S. cerevisiae strains, strain wild type, active compounds read low 0.984
